Test results as given in PubChem BioAssay (EPA / NIEHS).
Values joined by “and” are separate entries in the source; they are usually repeats but may differ in a detail not shown here. Identical values can stand only once. The source holds several records for some structures; these can differ, active in one and inactive in another. Active and inactive are the calls of the source. How the source made its calls: active means hit-call score of the fitted dose curve at least 0.9, where 1 is the maximum; inactive means score below 0.9.

Read-out: Interleukin-1 alpha (IL1a), IL1A (gene 3552)
Test: BSK_KF3CT_IL1a: BioMAP Diversity Plus: KF3CT Assay for Interleukin-1 alpha (IL1a) Biomarker Activity (AID 2283070)
Settings: primary human keratinocytes with fibroblasts; actives raise or lower the signal
Protocol: BSK_KF3CT is a cell-based, multiplexed-readout assay that uses keratinocytes and foreskin fibroblasts, a human skin primary cell co-culture, with measurements taken at 24 hours after chemical dosing in a 96-well plate.BSK_KF3CT_IL1a is an assay component measured in the BSK_KF3CT assay. It measures IL-1a antibody related to regulation of gene expression using ELISA technology.Data from the assay component BSK_KF3CT_IL1a was analyzed into 1 assay endpoint. This assay endpoint, BSK_KF3CT_IL1a, was analyzed with bidirectional fitting relative to DMSO as the negative control and baseline of activity. Using a type of binding reporter, gain or loss-of-signal activity can be used to understand changes in the signaling as they relate to the gene IL1A. Furthermore, this assay endpoint can be referred to as a primary readout, because this assay has produced multiple assay endpoints where this one serves a signaling function. To generalize the intended target to other relatable targets, this assay endpoint is annotated to the cytokine intended target family, where the subfamily is interleukins.
The levels of cell surface (or secreted, indicated by the prefix "s") biomarker endpoints were measured by ELISA. Overt cytotoxicity to cells in confluent adherent cultures (all systems other than the BT system) was assessed by measuring total protein levels using sulforhodamine B (SRB) staining in parallel cultures at the time of biomarker measurements, indicated as SRB endpoints. For proliferation assays for adherent cell types, individual cell types are cultured at sub-confluence and relative cell numbers quantified by SRB staining at time points optimized for each system (48 h: 3C and CASM3C systems; 72 h: BT and HDF3CGF systems; 96 h: SAg system). SRB was performed by staining cells with 0.1% SRB after fixation with 10% TCA and reading wells at 560 nm.Viability and proliferation of PBMC (T cells) was quantified by Alamar Blue reduction for the SAg and BT systems. For PBMC viability (referred to as PBMC Cytotoxicity within the assay endpoint names), cells were plated (75,000/well in a 96-well plate) and then chemical samples added for 1 h before addition of activators, SEB and TSST-1 (20 ng/mL final concentration each). Cells were incubated for 90 h. Then, Alamar Blue (20 uL/well) (Invitrogen, Cat DAL1100) was added for 6 h, and the plates were read with a fluorescence microplate reader at 546/580 nm (excitation/emission). For PBMC proliferation, cells were plated and activated as above but incubated for only 16 h prior to addition of Alamar Blue. Plates were read after 6 h.

Row | SMILES | outcome | AC50
1 | Clc1ccc(Cl)cc1 | inactive | 
2 | Cc1ccc(O)c(C)c1 | inactive | 
3 | CO/C=C(/C(=O)OC)c1ccccc1COc1cccc(C(F)(F)F)n1 | inactive | 
4 | Cc1cc2c3c(c1)C(c1ccccc1)=N[C@@H](NC(=O)c1ccncc1)C(=O)N3CC2 | inactive | 
5 | Oc1ccc(C(c2ccc(O)cc2)(C(F)(F)F)C(F)(F)F)cc1 |  | 32.1 µM (active)
6 | NS(=O)(=O)C(F)(F)C(F)(F)C(F)(F)C(F)(F)C(F)(F)C(F)(F)C(F)(F)C(F)(F)F |  | 29.4 µM (active) and 43.8 µM (active) and 44.6 µM (active)
7 | CCC(C)(CC)c1cc(NC(=O)c2c(OC)cccc2OC)on1 | inactive | 
8 | Oc1c(Cl)c(Cl)c(Cl)c(Cl)c1Cl | inactive | 20 µM (active)
9 | Sc1ccccc1 | inactive | 
10 | c1cc2ccc3cccc4ccc(c1)c2c34 | inactive | 
11 | Cc1ccccc1CO[C@@H]1C[C@@]2(C(C)C)CC[C@]1(C)O2 | inactive | 
12 | C[C@]12CCC(=O)C=C1CC[C@@H]1[C@@H]2CC[C@]2(C)C(=O)CC[C@@H]12 | inactive | 
13 | ClC(Cl)=C(c1ccc(Cl)cc1)c1ccc(Cl)cc1 |  | 27.9 µM (active)
14 | C[C@]12CCC(=O)C=C1CC[C@@H]1[C@@H]2CC[C@@]2(C)[C@H]1CC[C@]2(C)O | inactive | 
15 | Nc1ccc(-c2ccc(N)cc2)cc1 | inactive | 
16 | ClC1=C(Cl)[C@]2(Cl)[C@@H]3[C@H]4C[C@H]([C@@H]5O[C@H]45)[C@@H]3[C@@]1(Cl)C2(Cl)Cl | inactive | 
17 | c1ccc(-c2ccccc2)cc1 | inactive | 
18 | CCOC(=O)C(O)(c1ccc(Cl)cc1)c1ccc(Cl)cc1 | inactive | 
19 | Cc1cccc([N+](=O)[O-])c1 | inactive | 
20 | CN(C)CCO | inactive | 

Row | SMILES | outcome | AC50
21 | CC(C)C(=O)OCC(C)(C)C(OC(=O)C(C)C)C(C)C (stereo not given) | inactive | 
22 | O=C(O)C(F)(F)C(F)(F)C(F)(F)C(F)(F)C(F)(F)C(F)(F)C(F)(F)C(F)(F)C(F)(F)F |  | 33.5 µM (active) and 47.2 µM (active) and 46.8 µM (active)
23 | Cc1ccccc1[N+](=O)[O-] | inactive | 
24 | COc1ccc(O)c(C(C)(C)C)c1 | inactive | 
25 | C1CC2OC2CC1C1CO1 (stereo not given) | inactive | 
26 | O=S(=O)(O)C(F)(F)C(F)(F)C(F)(F)C(F)(F)C(F)(F)C(F)(F)F | inactive | 
27 | Cc1ccccc1O | inactive | 
28 | CCCCCCCCOC(=O)c1ccccc1C(=O)OCCCCCCCC | inactive | 
29 | CC(c1ccc(O)cc1)(c1ccc(O)cc1)c1ccc(O)cc1 | inactive | 
30 | CCOP(=S)(OCC)SCSC(C)(C)C | inactive | 
31 | O=C(N[C@H]1CN2CCC1CC2)c1cc2ccoc2cn1 | inactive | 
32 | CCC(C)c1cc([N+](=O)[O-])cc([N+](=O)[O-])c1O (stereo not given) | inactive | 
33 | CC#Cc1cc(C)nc(Nc2ccccc2)n1 | inactive | 
34 | Clc1ccc(C(Cl)(Cl)Cl)cc1 | inactive | 
35 | CCC(C)(c1ccc(O)cc1)c1ccc(O)cc1 | inactive | 
36 | C=CC(N)=O | inactive | 
37 | O=C(NC(=O)c1c(F)cccc1F)Nc1cc(Cl)c(OC(F)(F)C(F)F)c(Cl)c1 | inactive | 
38 | CCSC(=O)N(CC)C1CCCCC1 | inactive | 
39 | Clc1ccc(C(c2ccccc2Cl)C(Cl)(Cl)Cl)cc1 (stereo not given) |  | 18.4 µM (active)
